The whole screen tested about 11,000 compounds, of which about 310 (2.8%) were called active. Cut-off read from the data, not from the text of the source: active = activity change below about -85%; inactive = the rest. The sample as a whole holds a higher share of actives than the screen did.
tested on: intestinal alkaline phosphatase [Mus musculus]; assay: activators of mouse IAP, confirmation, biochemical, luminescence, single concentration (AID 434970); conditions: purified mouse IAP, CDP-Star luminescence, 30 min, at 10 µM; activation factor: measured here: IAP activation factor, stronger effect = higher value; activity change, negative = activation: stronger effect = lower value

SMILES | activation factor | activity change, negative = activation
CC(C)N(C(=O)[C@H]1C[C@H](CC(=O)NCCC2=CCCCC2)C(=O)N2CCc3c([nH]c4ccc(Cl)cc34)[C@]12C)C(C)C | 1.23 | -23.5% (inactive)
COC(=O)c1ccc(NC(=O)Nc2ccc(C)cc2)cc1 | 2.15 | -115% (active)
S=C(NCC1COc2ccccc2O1)Nc1ccc(Br)cc1 (stereo unspecified) | 1.68 | -68.1% (inactive)
CN(C)CCCNC(=O)C[C@H]1C[C@H](C(=O)N2CCCCC2)[C@@]2(CCc3ccccc3)c3[nH]c4cc(CCC(=O)N(C)C)ccc4c3CCN2C1=O | 1.1 | -10.1% (inactive)
Cc1csc(SCc2ccccc2C(=O)O)n1 | 0.948 | 5.2% (inactive)
Cn1c(=O)c2c(nc(SCC(=O)N3CCCCCC3)n2C)n(C)c1=O | 1.08 | -7.85% (inactive)
O=C1CC(c2ccco2)Sc2nc3ccccc3n21 (stereo unspecified) | 0.801 | 19.9% (inactive)
C1=C[C@H]2CC[C@@H]1N(c1ccccc1)O2 | 0.976 | 2.4% (inactive)
CCOc1ccc(CCNC(=O)c2cc(-c3ccccc3)c(N3CCOCC3)s2)cc1OCC | 1.74 | -73.9% (inactive)
Cc1cccc(NC(=O)NC2CCCCCCC2)c1 | 2.45 | -145% (active)
CC1CCCC(NC(=S)Nc2ccc(SC(F)F)cc2)C1C (stereo unspecified) | 2.09 | -109% (active)
Cc1ccc2c(c1)c(C)c(C)n2CC(O)CN1CCOCC1 (stereo unspecified) | 0.95 | 5% (inactive)
N#Cc1c(-c2ccc(Cl)cc2)ccn2nc(CCC(=O)O)nc12 | 1.15 | -15.3% (inactive)
CCOC(=O)c1ccc(NC(=O)CSc2nnc(C3CCCCC3)n2C)cc1 | 0.933 | 6.7% (inactive)
Cc1onc(-c2ccccc2)c1CNC(=O)Nc1cccc(Cl)c1 | 2.33 | -133% (active)
Cc1ccc(NC(=O)CN(C)C(=O)CCCN2C(=O)c3ccccc3C2=O)cc1 | 1.04 | -3.95% (inactive)
CC(C)(C)c1ccc(OC(=O)c2cccnc2)cc1 | 1.01 | -0.6% (inactive)
CCOC(=O)N1CCN(C(=O)c2ccc3c(=O)n(CCC4=CCCCC4)c(=O)[nH]c3c2)CC1 | 0.936 | 6.4% (inactive)
CNC[C@@H]1Oc2ccc(NC(=O)Nc3ccccc3)cc2C(=O)N([C@@H](C)CO)C[C@H]1C | 1.61 | -61.5% (inactive)
Fc1ccccc1CNC(=S)Nc1ccc(Cl)cc1 | 1.38 | -38.1% (inactive)
O=C1C[C@@H]2CCN3C(=O)CCC[C@@H]([C@H]23)[C@@H]1Cc1ccccc1 | 0.964 | 3.55% (inactive)
CCC(NC(=S)NCc1ccc(F)cc1)c1ccc(C(C)C)cc1 (stereo unspecified) | 1.39 | -38.5% (inactive)

SMILES | activation factor | activity change, negative = activation
CCn1cc(CN2CCC(C(=O)Nc3cccc(-c4cccc(Cl)c4)c3)CC2)cn1 | 4.29 | -329% (active)
Cc1ccc(NC(=O)C2C(c3ccccc3)C2(Cl)Cl)c(C)c1 (stereo unspecified) | 1.59 | -59.4% (inactive)
CCOC(=O)C1C(=O)NC(N2CCCCC2)=NC1C(C)C (stereo unspecified) | 0.936 | 6.4% (inactive)
C#CCOCCOCCOCCNc1nc(N2CCN(C(=O)CCCCCCCCCCNC(=O)Cn3cc(CCCCCN)nn3)CC2)nc(N2CCN(C(=O)CCCCCCCCCCNC(=O)[C@H]([C@@H](C)CC)n3cc(CCCCCN)nn3)CC2)n1 | 3.67 | -267% (active)
O=C1OCCN1C(=O)[C@H]1[C@H](c2ccc([N+](=O)[O-])cc2)C(c2ccccc2)=NN1c1ccc(Br)cc1 | 0.908 | 9.2% (inactive)
CC(=O)c1cccc(NC(=O)Nc2ccc(C(=O)N3CCOCC3)cc2)c1 | 1.06 | -6.35% (inactive)
Cc1cc(NC(=O)Nc2cccc(Cl)c2)n(-c2ccccc2)n1 | 1.97 | -97.1% (active)
Cc1oc(-c2ccccc2F)nc1CN1CCC(C(=O)NC2CCCc3ccccc32)CC1 (stereo unspecified) | 1.12 | -12.4% (inactive)
COc1ccc(-c2nnn(CC(=O)NC3CCCc4ccccc43)n2)cc1OC (stereo unspecified) | 1.06 | -5.8% (inactive)
Cc1onc(-c2ccccc2Cl)c1C(=O)OCC(=O)c1ccc2c(c1)OCCO2 | 0.972 | 2.85% (inactive)
Cc1ccc(Cl)cc1NC(=S)NCCCSC1CCCCC1 | 1.29 | -28.8% (inactive)
Cc1nn(Cc2ccc(Cl)cc2)c(C)c1NC(=O)c1c(-c2ccccc2)noc1C | 1.03 | -2.7% (inactive)
S=C(NCc1ccccc1)NC1CCCc2ccccc21 (stereo unspecified) | 1.87 | -86.8% (inactive)
CCn1nc(C)c(CN2CCC(C(=O)Nc3cccc(-c4cccc(F)c4)c3)CC2)c1C | 3.08 | -208% (active)
CN(Cc1ccccc1)C(=O)Cn1cccc1C(=O)c1ccccc1 | 1.13 | -13.4% (inactive)
O=C(NC1CCCCC1)N1CCN(c2ccccc2)CC1 | 0.931 | 6.95% (inactive)
Fc1ccccc1Cn1nnc2c(NCc3ccccn3)ncnc21 | 0.966 | 3.35% (inactive)
O=C(Nc1ccccc1Cl)C1CCN(Cc2cnn(-c3ccccc3)c2-n2cccc2)CC1 | 1.02 | -1.6% (inactive)
CN(C)S(=O)(=O)Oc1cccc(C(=O)Nc2ccc(Cl)cc2)c1 | 0.992 | 0.85% (inactive)
CC1CCN(C(c2cccs2)c2nnnn2Cc2ccccc2)CC1 (stereo unspecified) | 0.984 | 1.65% (inactive)
O=C(CCCC(=O)N(CC(=O)NC1CCCCC1)Cc1ccccc1)Nc1ccccn1 | 1.16 | -15.6% (inactive)
